Test results reported in PubChem BioAssay.
Activity calls are given as the source filed them.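 How the source made its calls: active means primary screen hit whose calcium fluorescence ratio, in both repeats, exceeds the weak agonist control mean by 3 SD; inactive means the rest.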

Tested on: TRPC4 beta (transient receptor potential cation channel C4), mouse
Experiment: potentiation of DAMGO EC20 TRPC4 response – cell-based, Fluo-4, HEK293 TRPC4beta/mu-opioid, confirmation (AID 2555)
Details: DAMGO EC20, Fluo-4 calcium flux, at 10 µM; active compounds read high

outcome, inactive:
COc1ccc(-n2nc(C(=O)NCC(=O)NCCCN3CC(C)CC(C)C3)c3ccccc3c2=O)cc1Cl (stereo not given)
CCC(=O)NC(C)C(c1cccs1)N1CCN(c2ccccc2)CC1 (stereo not given)
Cc1sc2ncnc(NCC(c3ccccc3)N(C)C)c2c1C (stereo not given)
Cc1cc(OCC(=O)NC2CCCCC2)ccc1Cl
S=C(NCCc1ccccn1)NC1CCCCC1
Cc1cccc(Cc2c(C)nc3c(C(=O)NCc4ccco4)cnn3c2C)c1
Cc1ccc(Cn2c(=N)c(C(=O)NC3CCCC3)cc3c(=O)n4ccccc4nc32)cc1
CCN1CCN(c2ccc(S(=O)(=O)N3CCOCC3)cc2NC(=O)c2ccccc2OC(F)F)CC1
COc1ccc(C)c(NC(=O)NCCc2cnc[nH]2)c1
CN(C)CCNc1ccc(Cl)cc1[N+](=O)[O-]
CCn1c(O)c(N=NC(=O)c2cccc(S(=O)(=O)N3CCCCC3)c2)c2ccccc21
Cc1onc(-c2ccccc2)c1C(=O)NNC(=S)NC(=O)c1ccc2c(c1)OCO2
COc1ccc(Cl)cc1C(=O)NCCN(C)C
O=C1NCN(c2ccccc2)C12CCN(CCCC(c1ccc(F)cc1)c1ccc(F)cc1)CC2
COc1c(C)cc(C(=O)C2CCCN(Cc3cccc4nccnc34)C2)cc1C (stereo not given)
O=C(c1cccc([N+](=O)[O-])c1)N1CCCC(C(=O)N2CCCCCC2)C1 (stereo not given)
CCOc1ccc(-n2c(SCC(=O)O)nc3sc4c(c3c2=O)CCCC4)cc1
O=C(NC1CCN(Cc2ccccc2)CC1)C12CC3CC(CC(C3)C1)C2
C1CCN(c2nc(N3CCCC3)nc(N3CCNCC3)n2)C1
O=C(Nc1cccc(Cl)c1)N1CCN(C/C=C/c2ccccc2)CC1

potentiation, active:
Cc1cc(OCC(=O)N(C(C)C)C(C)C)cc(C)c1Br 22%
CCCCCCn1c(N2CCN(c3ccccc3)CC2)nc2c1c(=O)n(C)c(=O)n2C 117%
Cc1ccc(-c2nnc(N3CCC(C)CC3)c3ccccc23)cc1C 127%
Cc1cc(C(C)(C)C)c(O)c(C)c1CC1=NCCN1 14%
O=C(NCc1ccccc1)C1=C[C@H](c2ccc(Br)cc2)C[C@H](OCc2ccc(CO)cc2)O1 35%
O=C(Nc1ccccc1)C1=C[C@H](C2CCCCC2)C[C@H](OCc2ccc(CO)cc2)O1 85%
Cc1ccc(S(=O)(=O)N2CCC(N3CCN(C)CC3)CC2)cc1Cl 20%
O=[N+]([O-])c1ccc(/C=N/Nc2nc(N3CCCCC3)nc(N3CCCCC3)n2)o1 21%
Cc1cccc(/C=N/NC(=O)c2cccc(Cl)c2)n1 79%
COC(=O)[C@@]12CCCCN1[C@H](c1ccc(-c3cccc(Cl)c3)c(OC)c1)[C@H]1C(=O)N(C)C(=O)[C@H]12 27%
CC1=C(C(=O)NCc2ccccc2)C(c2cc(Br)cc(Br)c2OC(C)C)NC(=O)N1 (stereo not given) 28%
CC1Cc2ccccc2N1C(=O)CSc1nc2c(c(=O)n(C)c(=O)n2C)n1Cc1ccc(F)cc1 (stereo not given) 40%
O=C1C(Cl)=C(Nc2cccc(O)c2)C(=O)N1Cc1ccccc1 38%
O=C(NCc1ccccc1)C1=C[C@H](c2ccc(C(F)(F)F)cc2)C[C@H](OCc2ccc(CO)cc2)O1 51%
Cc1ccc(/C=N/NC(=O)NC2CCCCC2)o1 54%
O=C(Nc1cccc(Cl)c1)c1cnn2cccnc12 14%
Cc1cc(-c2ccc(C)c(S(=O)(=O)N3CCN(C(=O)c4ccco4)CC3)c2)on1 46%
Cc1cccc(/C=N/NC(=O)c2cc(Br)ccc2O)n1 46%
CNc1nc(N2CCc3ccccc32)ncc1F 75%
Cc1cccc(Cn2c(N3CCN(c4ccccc4)CC3)nc3c2c(=O)n(C)c(=O)n3C)c1 71%
